Compounds with a hit are over-represented: about 3.4% of the library has one in this group of screens.
TEAD-YAP block: TEAD-YAP interaction inhibition; inhibition, % at 9.12 µM; AID 1259422; 640,000 tested, 1.4% active; HEK-TIYL cells, TEAD-Gal4/YAP UAS-luciferase luminescence; in the data active = inhibition above about 32%;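 note: 0% = median of test compound wells and 100% = reference inhibitor wells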
FBW7 act: activators of human E3 ligase FBW7; Q969H0; AlphaScreen FBW7–phospho-cyclin E peptide binding, activator screen; normalized activity (activation), % at 26.1 µM; 650,000 tested, 0.13% active; AID 1259310; in the data active = normalized activity above about 1.9%;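 note: purified mutant Fbw7 with reduced substrate affinity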
Target sequence (Q969H0 whole entry, looked up): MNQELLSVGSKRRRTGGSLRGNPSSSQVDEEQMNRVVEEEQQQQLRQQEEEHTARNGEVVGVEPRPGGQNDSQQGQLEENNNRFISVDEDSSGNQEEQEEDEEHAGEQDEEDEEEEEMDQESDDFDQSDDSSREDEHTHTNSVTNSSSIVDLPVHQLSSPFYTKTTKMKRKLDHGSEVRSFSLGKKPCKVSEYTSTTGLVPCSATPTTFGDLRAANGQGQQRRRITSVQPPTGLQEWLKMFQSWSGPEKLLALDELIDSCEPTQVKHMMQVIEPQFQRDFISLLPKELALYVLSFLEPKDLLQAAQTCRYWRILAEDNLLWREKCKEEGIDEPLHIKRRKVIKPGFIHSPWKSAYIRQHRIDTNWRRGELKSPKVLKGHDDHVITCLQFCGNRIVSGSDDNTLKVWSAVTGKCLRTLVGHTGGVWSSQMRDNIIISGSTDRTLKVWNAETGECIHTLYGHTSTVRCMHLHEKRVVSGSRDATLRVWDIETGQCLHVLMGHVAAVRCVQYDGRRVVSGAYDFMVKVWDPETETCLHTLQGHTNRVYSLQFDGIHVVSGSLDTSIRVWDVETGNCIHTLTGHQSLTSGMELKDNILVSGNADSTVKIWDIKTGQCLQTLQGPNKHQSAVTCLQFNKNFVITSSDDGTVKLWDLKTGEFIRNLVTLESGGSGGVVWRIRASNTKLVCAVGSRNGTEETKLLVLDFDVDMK
GPR151 ag: activates the human receptor GPR151. PathHunter beta-arrestin GPR151 cells, luminescence. activation, % at 11.2 µM. 650,000 tested, 1% active; in the data active = activation above about 4.9%;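 note: 0% = median of compound wells and 100% = cells with positive control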
MITF primary: inhibitors of human MITF; O75030; AlphaScreen MITF homodimerization, bead proximity signal; inhibition, % at 2.6 µM; 650,000 tested, 0.91% active; AID 1259374; in the data active = inhibition above about 50%;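 note: 0% = vehicle wells with protein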
* marks the source's active call; other numbers are inactive results.

What do the screens show for `Cc1ccc(C(=O)NC(=S)Nc2nc(-c3ccc(Cl)cc3)cs2)cc1`?
TEAD-YAP block: -17; FBW7 act: 0; GPR151 ag: -1; MITF primary: 3

Results for CC1=Nc2ccccc2/C1=C/c1sc(=N)n(-c2nccs2)c1O ?
TEAD-YAP block: 32*; FBW7 act: 0; GPR151 ag: 0; MITF primary: 1

What do the screens show for `CCCOC(=O)C1=C(C)NC2=C(C(=O)CC(c3ccc(OC)c(OC)c3)C2)C1c1cccc(Cl)c1` (configuration not stated)?
TEAD-YAP block: 35*; FBW7 act: 1; GPR151 ag: 0; MITF primary: 8

Results for COc1cccc(/C=N/NC(=O)COc2cccc(C)c2C)c1O ?
TEAD-YAP block: 2; FBW7 act: 0; GPR151 ag: 4; MITF primary: -9

Results for COc1cccc(CN(CCN2CCCC2)C(=O)Nc2ccc(-c3cn[nH]c3)cc2)c1 ?
TEAD-YAP block: 2; FBW7 act: 1; GPR151 ag: 0; MITF primary: 22

Results for Cc1nc2c(-c3ccccc3)cnn2c(N)c1-c1ccccc1 ?
TEAD-YAP block: 90*; FBW7 act: 0; GPR151 ag: 1; MITF primary: 0

Results for CC(C)c1ccc(/C=C2\NC(=S)NC2=O)cc1[N+](=O)[O-] ?
TEAD-YAP block: 14; FBW7 act: 0; GPR151 ag: 0; MITF primary: -3

How did CCCNC(=O)c1c[nH]c2ccc(S(=O)(=O)N(C)c3ccc(CC)cc3)cc2c1=O do in these assays?
TEAD-YAP block: 6; FBW7 act: 0; GPR151 ag: 2; MITF primary: 6

How did COc1ccc(CCNC(=O)c2cnc(Nc3ccc(-n4ccnc4)cc3)s2)cc1 do in these assays?
TEAD-YAP block: -2; FBW7 act: 0; GPR151 ag: 1; MITF primary: 4

How did CC(=O)c1cccc(N(CC(=O)Nc2ccc(Br)cc2F)S(C)(=O)=O)c1 do in these assays?
TEAD-YAP block: -6; FBW7 act: -1; GPR151 ag: -1; MITF primary: 9

What do the screens show for `CC(C(=O)c1ccc(-c2ccccc2)cc1)[n+]1ccccc1` (configuration not stated)?
TEAD-YAP block: 18; FBW7 act: 0; GPR151 ag: 0; MITF primary: -10

Results for O=c1[nH]c2ccccc2c(O)c1O ?
TEAD-YAP block: 38*; FBW7 act: 0; GPR151 ag: -1; MITF primary: 8

Results for COc1ccc(NC(=O)N2CCCC2C(=O)Nc2ccc(NC(C)=O)cc2)cc1 (configuration not stated) ?
TEAD-YAP block: 15; FBW7 act: 0; GPR151 ag: 1; MITF primary: 19

Results for CN1CCc2cc(C(CNC(=O)Nc3cccc(Cl)c3)N(C)C)ccc21 (configuration not stated) ?
TEAD-YAP block: 49*; FBW7 act: 0; GPR151 ag: -1; MITF primary: -3

Results for CCc1ccc(Nc2nc3ccccc3nc2NS(=O)(=O)c2ccc(Cl)cc2)cc1 ?
TEAD-YAP block: -8; FBW7 act: 0; GPR151 ag: 0; MITF primary: 20

What do the screens show for `O=C1/C(=C/c2ccc3c(c2)OCO3)COc2ccccc21`?
TEAD-YAP block: -13; FBW7 act: 0; GPR151 ag: 2; MITF primary: 14

Results for CC(=O)N(C1=C(N(C)C)C(=O)c2ccccc2C1=O)c1cccc(F)c1 ?
TEAD-YAP block: 95*; FBW7 act: -1; GPR151 ag: -7; MITF primary: 13

What do the screens show for `NS(=O)(=O)c1cc(C(=O)OCC(=O)Nc2ccc([N+](=O)[O-])cc2)c(Cl)cc1Cl`?
TEAD-YAP block: 6; FBW7 act: 0; GPR151 ag: 3; MITF primary: 4

How did COCCn1c(SCC(O)CCl)nc2c1c(=O)[nH]c(=O)n2C (configuration not stated) do in these assays?
TEAD-YAP block: -3; FBW7 act: 0; GPR151 ag: 0; MITF primary: -5

Results for COc1ccccc1C(=O)Nc1ccc(N2CCCS2(=O)=O)cc1 ?
TEAD-YAP block: -42; FBW7 act: 0; GPR151 ag: -2; MITF primary: -7

What do the screens show for `NC(=O)c1ccsc1NC(=O)CSc1nnc(-c2ccccc2)n1-c1ccccc1`?
TEAD-YAP block: 45*; FBW7 act: 0; GPR151 ag: 0; MITF primary: 2

Results for Cc1nc2c(C(=O)N3CCCC3)c[nH]n2c(=O)c1Cc1ccc(Cl)cc1 ?
TEAD-YAP block: 8; FBW7 act: 1.9*; GPR151 ag: 0; MITF primary: 15

What do the screens show for `O=S(=O)(Nc1cccc(C(F)(F)F)c1)c1cccc2cccnc12`?
TEAD-YAP block: -12; FBW7 act: 0; GPR151 ag: 1; MITF primary: -6

How did CCOc1ccc(N(CC(=O)N2CCOCC2)S(C)(=O)=O)cc1 do in these assays?
TEAD-YAP block: 14; FBW7 act: 2.1*; GPR151 ag: -2; MITF primary: 18

Results for O=C(COc1ccccc1)N/N=C\c1ccc(O)cc1 ?
TEAD-YAP block: 7; FBW7 act: 2.1*; GPR151 ag: -1; MITF primary: 14

Results for CSCCC(NS(=O)(=O)c1ccccc1F)C(=O)NCc1ccco1 (configuration not stated) ?
TEAD-YAP block: 2; FBW7 act: 0; GPR151 ag: 1; MITF primary: 4

What do the screens show for `CC1(C)Cc2nc3sc4c(SCC(=O)O)ncnc4c3cc2CO1`?
TEAD-YAP block: 47*; FBW7 act: 0; GPR151 ag: -1; MITF primary: 4

What do the screens show for `CC(C)CC(c1nnnn1C1CCCC1)N1CCN(C(=O)c2ccco2)CC1` (configuration not stated)?
TEAD-YAP block: 55*; FBW7 act: 0; GPR151 ag: 0; MITF primary: -12

How did COc1cccc2cc(C(=O)NCc3ccco3)c(=Nc3ccc(C(=O)O)cc3)oc12 do in these assays?
TEAD-YAP block: 46*; FBW7 act: 0; GPR151 ag: 2; MITF primary: -3

What do the screens show for `CC1=C(C#N)C(=O)N(CCO)C(=O)/C1=C\c1ccc(-c2ccc(C)c(Cl)c2)o1`?
TEAD-YAP block: 4; FBW7 act: 0; GPR151 ag: -1; MITF primary: 11

How did Oc1ccc(Nc2nc(-c3ccc(Cl)cc3)cs2)cc1 do in these assays?
GPR151 ag: 0; MITF primary: -2

What do the screens show for `COc1ccccc1C(=O)On1c(-c2ccccc2F)nc2ccccc2c1=O`?
TEAD-YAP block: 10; FBW7 act: 0; GPR151 ag: 1; MITF primary: 7

What do the screens show for `N#Cc1cc(-c2ccnc(Nc3ccc(-n4cnc(N5CCC(O)CC5)n4)cc3)n2)ccc1N1CCC(O)CC1`?
TEAD-YAP block: 50*; FBW7 act: 0; GPR151 ag: 1; MITF primary: -3

How did O=C(COc1ccc(Cl)cc1)Nc1ccc(Br)cn1 do in these assays?
TEAD-YAP block: -15; FBW7 act: 0; GPR151 ag: 1; MITF primary: 9

How did Cc1c(Cc2ccccc2)sc(NC(=O)C2CCCCC2C(=O)O)c1C(N)=O (configuration not stated) do in these assays?
TEAD-YAP block: 11; FBW7 act: 0; GPR151 ag: 0; MITF primary: 14

Results for CCOC(=O)c1sc2nc(SCc3ccccc3C)n(Cc3ccccc3Cl)c(=O)c2c1C ?
TEAD-YAP block: -6; FBW7 act: 0; GPR151 ag: -1; MITF primary: -6

What do the screens show for `COc1ccc(Br)cc1/C=C/C(=O)Nc1ccc(Cl)cn1`?
TEAD-YAP block: 2; FBW7 act: 0; GPR151 ag: 1; MITF primary: -3

Results for CN1C/C(=C/c2cccnc2)C(=O)/C(=C/c2cccnc2)C1 ?
TEAD-YAP block: 74*; FBW7 act: 0; GPR151 ag: 0; MITF primary: -4
